A short description of test [1]: qHTS assay for small molecule agonists of the p53 signaling pathway (AID 651631; calls by dose curve; note: nearly all actives have a fitted effect of over 15% in size; note: potency is the fitted concentration of half-maximal effect). The gist of the method:
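Readout was fluorescence from the LiveBLAzer FRET substrate, applied for 2 h at room temperature after 16 h compound exposure at 37 °C. Cells were the p53RE-bla HCT-116 line, with beta-lactamase driven by p53 response elements.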

Test [2] can be described thus: qHTS assay for small molecules that induce genotoxicity in human embryonic kidney cells expressing luciferase-tagged ATAD5 (AID 651632). Note: nearly all actives have a fitted effect of over 15% in size. An outline of the steps: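 Quantitative HTS in HEK293T expressing luciferase-tagged ATAD5, whose levels rise upon DNA damage. Exposure ran 16 hr at 37C and 5% CO2, with luminescence read 30 min after Amplite addition at room temperature.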

Test [3] is described as follows: qHTS assay for small molecule agonists of the p53 signaling pathway - cell viability (AID 651633; calls by dose curve; note: series mostly up to about 83 µM; nearly all actives have a fitted effect of over 30% in size). An outline of the steps:
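Viability counter-read: CellTiter-Glo luminescence (30 min, room temperature) in the same p53RE-bla plates. These plates had been exposed to compounds for 16 h at 37 C.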

Test [4] can be described thus: qHTS assay for small molecules that induce genotoxicity in human embryonic kidney cells expressing luciferase-tagged ATAD5 - cell viability (AID 651634; calls by dose curve; note: nearly all actives have a fitted effect of over 25% in size). An outline of the steps: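 After 15.5 hr incubation with compound at 37C, 5% CO2, HEK293T ATAD5-luciferase cells received CellTiter-Fluor reagent; fluorescence intensity was quantified following 30 min at 37C.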
Test [5] can be described thus: qHTS assay for small molecule disruptors of the mitochondrial membrane potential - cell viability (AID 720634; calls by dose curve;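 note: human HepG2 liver cancer cells; series mostly up to about 83 µM; nearly all actives have a fitted effect of over 20% in size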). The gist of the method:
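ATP-based luminescent viability readout (CellTiter-Glo, 30 min, room temperature) in HepG2 cells multiplexed with the m-MPI membrane potential dye; compound exposure lasted 1 hr at 37 C.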

Test [6] is described as follows: qHTS assay for small molecule disruptors of the mitochondrial membrane potential (AID 720635). Note: potency is the fitted concentration of half-maximal effect. The gist of the method:
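Mitochondrial membrane potential tracked with Mito-MPS dye, red aggregates (ex 540/em 590 nm) against green monomers (ex 490/em 535 nm). Compound treatment 1 hr at 37C, dye 30 min in HepG2.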

Test [7] in a line: qHTS assay to test for compound auto fluorescence at 590 nm (red) in HepG2 cells (AID 720674). The gist of the method:
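1 hr compound incubation on HepG2 cells, 37 C, 5% CO2; plate read ex 540 nm / em 590 nm; intensities reported as Rose Bengal sodium equivalents.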

The nature of test [8]: qHTS assay to test for compound auto fluorescence at 535 nm (green) in HepG2 cells (AID 720675).
The nature of test [9]: qHTS assay to test for compound auto fluorescence at 460 nm (blue) in HEK293 cells (AID 720678). Note: potency is the fitted concentration of half-maximal effect. The gist of the method: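 HEK293 cells (2,000 per well, medium with 10% dialyzed FBS) attached for 4-5 hr at 37C, then received compound and stood overnight at 37C, 5% CO2. Blue fluorescence was read at Ex/Em 405/460 nm and expressed relative to triamterene.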
A short description of test [10]: qHTS assay to test for compound auto fluorescence at 590 nm (red) in HEK293 cells (AID 720679). The gist of the method: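 HEK293 cells (2,000/well, medium with 10% dialyzed FBS) attached for 4-5 hr at 37C, received 23 nL compound and were incubated overnight at 37C, 5% CO2. Red fluorescence was then read at 540/590nm Ex/Em, referenced to Rose Bengal sodium.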

SMILES strings stand for the structures. “And” between values parts separate entries of the source, which are not always exact repeats. Equal entries are not always repeated. Records with an inconclusive call do not appear. The source made the active and inactive calls. Unless noted, calls come from the whole dose curve; as a rule, active = well fitted curve in the direction sought with a large enough effect in the repeat runs; inconclusive = weak or mixed curves; inactive = no such curve, though single readings can be large; an effect the other way counts as inactive or inconclusive.
Tags give direction and shape of the fitted curve or compound fluorescence and quenching.

For the compound `COc1ccccc1[N+](=O)[O-]`, the Potency entry in [1], in test [2], in test [3], in [4], in test [5] and in test [6] was “inactive” in each case. Further, the Potency entry in test [9] is “inactive”. Moreover, the compound was classed as inactive in test [7], in [8] and in test [10].

`CC(=O)C(C)C`: the Potency entry in test [1], in test [2], in [3], in test [4], in test [5] and in test [6] was “inactive” each time. Further, in [9], the Potency result is “inactive”. In addition, the result in test [7], in test [8] and in test [10] was inactive.

Consider `CCc1cccc(CC)c1N`, for which the Potency result in [1], in test [2], in test [3], in [4], in test [5] and in [6] was “inactive” throughout. Also, in test [9], the Potency entry was “inactive”. The call in test [7], in [8] and in test [10] was inactive.

As to `Oc1ccc(Cc2ccccc2O)cc1`, the Potency entry in test [1], in [2], in test [3], in test [4], in [5] and in [9] was “inactive” in each case. Also, in test [6], the Potency is 11 µM (active) and 27.3 µM (active). The call in test [7], in test [8] and in test [10] was inactive.

Take `CC1(C)C(=O)N(Cl)C(=O)N1Cl`: the Potency entry in test [1], in test [2], in test [3], in test [4], in [5] and in test [6] was “inactive” in each case. Besides, the Potency result in test [9] is “inactive”. Further, the compound was called inactive in [7], in [8] and in test [10].

As to `CCCCCCC(=O)O`, the Potency result in test [1], in test [2], in test [3], in [4], in test [5] and in test [6] was “inactive” in each case. Further, the Potency entry in test [9] was “inactive”. Further, the compound was called inactive in test [7], in test [8] and in [10].

On to `Nc1nc(N)c2nc(-c3ccccc3)c(N)nc2n1`, for which the Potency in [1] is 26.6 µM (active) and 15.5 µM (active) and 34.4 µM (active); in test [9], 14.1 µM [fluorescent] (active) and 31.6 µM [fluorescent] (active) and 35.5 µM [fluorescent] (active). For the same compound, the Potency result in test [2], in [3], in [4], in test [5] and in test [6] was “inactive” throughout. The result in test [7], in [8] and in test [10] was inactive.

On to `O=C(O)C1=NN(c2ccc(S(=O)(=O)O)cc2)C(=O)C1`, for which the Potency result in test [1], in test [2], in [3], in [4], in test [5] and in test [6] was “inactive” in each case. Besides, the Potency entry in test [9] is “inactive”. The compound was classed as inactive in test [7], in test [8] and in [10].

Regarding `O=[N+]([O-])c1ccccc1C(F)(F)F`, the Potency entry in [1], in test [2], in test [3], in test [4], in test [5] and in [6] was “inactive” in each case. Besides, the Potency entry in test [9] was “inactive”. Moreover, the compound was called inactive in test [7], in test [8] and in test [10].

Regarding `Cc1ccc([N+](=O)[O-])cc1N`, the Potency entry in test [1], in [2], in [3], in [4], in test [5] and in test [6] was “inactive” in each case. Moreover, the Potency entry in [9] was “inactive”. For the same compound, the result in test [7], in test [8] and in test [10] was inactive.

With `CCc1cccc(O)c1`, the Potency result in [1], in [2], in test [3], in test [4], in [5] and in test [6] was “inactive” in each case. Also, in [9], the Potency entry was “inactive”. The outcome in test [7], in [8] and in test [10] was inactive.

Consider `COC(=O)CCCCC(=O)OC`, for which the Potency result in [1], in test [2], in test [3], in test [4], in test [5] and in test [6] was “inactive” each time. Besides, in test [9], the Potency result was “inactive”. For the same compound, the outcome in test [7], in test [8] and in test [10] was inactive.

As for `CC(C)c1ccc(C(C)C)cc1`, the Potency entry in test [1], in [2], in test [3], in [4], in test [5] and in test [6] was “inactive” in each case. In test [9], the Potency result is “inactive”. Besides, the compound was classed as inactive in [7], in test [8] and in test [10].

Take `Cc1ccc(C(C)C)cc1`: the Potency entry in test [1], in test [2], in test [3], in [4], in [5] and in [6] was “inactive” throughout. In test [9], the Potency entry was “inactive”. The result in [7], in test [8] and in test [10] was inactive.

For the compound `COc1ccc([C@@H]2CC(=O)c3c(O)cc(O[C@@H]4O[C@H](CO[C@@H]5O[C@@H](C)[C@H](O)[C@@H](O)[C@H]5O)[C@@H](O)[C@H](O)[C@H]4O)cc3O2)cc1OC`, the Potency result in test [1], in test [2], in test [3], in test [4], in [5] and in test [6] was “inactive” throughout. The Potency entry in test [9] was “inactive”. Also, the result in [7], in test [8] and in test [10] was inactive.

Take `C=C(C)CC(C)(C)C`: the Potency result in test [1], in test [2], in test [3], in [4], in [5] and in test [9] was “inactive” in each case. The result in test [7], in [8] and in [10] was inactive.

Take `CCCCCCCCO`: the Potency result in test [1], in test [2], in test [3], in test [4], in [5] and in test [6] was “inactive” in each case. In addition, the Potency result in [9] is “inactive”. For the same compound, the outcome in test [7], in test [8] and in [10] was inactive.

Consider `Cc1ccccc1C=O`, for which the Potency result in test [1], in test [2], in test [3], in test [4], in test [5] and in [6] was “inactive” in each case. Further, the Potency result in test [9] was “inactive”. For the same compound, the call in [7], in test [8] and in [10] was inactive.

Take `CCCCCCCCCCCCCC(=O)O`: the Potency result in test [1], in test [2], in test [3], in test [4], in test [5] and in [6] was “inactive” throughout. The Potency entry in [9] was “inactive”. In addition, the compound was classed as inactive in test [7], in test [8] and in [10].

As for `O=C(c1ccccc1)c1ccc(O)c(O)c1O`, the Potency entry in test [1], in test [2], in test [3], in test [4], in test [5] and in test [9] was “inactive” throughout. In [6], the Potency is 48.6 µM (active). For the same compound, the outcome in test [7], in test [8] and in test [10] was inactive.

Take `NC(=O)NC(N)=O`: the Potency entry in test [1], in test [2], in test [3], in test [4], in test [5] and in test [6] was “inactive” in each case. Further, the Potency result in test [9] is “inactive”. The result in test [7], in test [8] and in test [10] was inactive.

As to `CCCOC(=O)NCCCN(C)C`, the Potency result in test [1], in [2], in [3], in [4], in [5] and in [6] was “inactive” throughout. Moreover, the Potency entry in test [9] was “inactive”. Further, the call in [7], in test [8] and in test [10] was inactive.

As for `O=C(O)Cc1c[nH]c2ccccc12`, the Potency result in test [1], in test [2], in test [3], in [4], in [5] and in test [6] was “inactive” in each case. Moreover, the Potency entry in [9] was “inactive”. Besides, the result in test [7], in [8] and in test [10] was inactive.

As to `Cc1ccncc1`, the Potency entry in test [1], in test [2], in [3], in test [4], in test [5] and in [6] was “inactive” in each case. In addition, in test [9], the Potency entry was “inactive”. The outcome in test [7], in test [8] and in test [10] was inactive.

As for `NC(N)=S`, the Potency result in [1], in [2], in [3], in [4], in test [5] and in [6] was “inactive” each time. The Potency entry in test [9] was “inactive”. In addition, the call in [7], in test [8] and in [10] was inactive.
